Data: PubChem BioAssay AID504604 (National Center for Advancing Translational Sciences (NCATS), 2011)
Where “and” joins values, the source holds several entries; their conditions need not be identical. Equal entries are not always repeated. Calls of active or inactive are those of the source. The call rests on the fitted dose curve; in most records, active means well fitted inhibition curve with a large enough effect; inconclusive means small, poorly fitted or top-dose-only effect; inactive means flat fitted curve, though single readings scatter.

Test: Quantitative high throughput screen to test activity of anti-malarial compounds in the Dd2 strain of Plasmodium Falciparum
Settings: P. falciparum Dd2 in RBCs, SYBR Green growth, 72 h
From the text: NIH Molecular Libraries Probe Production Network [MLPCN] NIH Chemical Genomics Center [NCGC] MLPCN Grant: R21 NS059500 Assay Provider: David Fidock and Eric Ekland, Columbia University The goal of this screen is to measure the ability of a set of anti-malarial compounds to inhibit the Dd2 strain of P. falciparum. These compounds have been screened in a delayed death phenotype assay and have been identified as inhibitors of the delated death phenotype, by inhibiting the development of the apicoplast in the malarial parasite Plasmodium falciparum (described below) The biochemical processes that make this organelle essential for erythrocytic stage parasites are not well understood. However, antibiotics, such as azithromycin and tetracycline, which target the apicoplast translational machinery, have a potent antimalarial effect. […] We have developed a cell-based assay that measures parasite growth based on the expression of an integrated copy of a firefly luciferase reporter. To detect small molecules that cause this 'delayed death' phenotype, erythrocytes infected with the luciferase-expressing parasites were incubated with compounds for either one or two generations, corresponding to 48 and 96 hours, respectively. Compounds that inhibit parasite growth in the second generation, but not the first, should be enriched in antimalarials that target the apicoplast. Growth inhibition is detected by a decrease in luciferase activity
3 ul culture medium was dispensed into black clear-bottom plates (aurora) with multidrop Combi followed by a pin-transfer of […] compounds and positive control into assay plates. (Controls: 1 mM Artemisinin 1:2 dilution in duplicate Multi-Drop dispense of P. falciparum infected RBCs (0.3% parasitemia, 2.5% hematocrit final concentration) followed by 72 hr incubation (37C, 5% CO2). Multi-drop dispense 2 ul 10 X SYBR Green lysis buffer ([…] Tris-HCl, 10 mM EDTA, 0.16% saponin (w/v), 1.6% Triton-X (v/v), 10 x SYBR Green I supplied as 10,000 x final concentration by Invitrogen) into assay plates. Incubated at Room temperature, overnight in the dark and then read using Envision (Perkin Elmer) with fluorescence intensity at 485 nm excitation and 535 nm emission wavelengths.

Potency, active:
CC(C)NC(=O)Nc1ccc2c(c1)C(=O)N([C@@H](C)CO)C[C@@H](C)[C@H](CN(C)S(=O)(=O)c1ccc(F)cc1)OCCCC[C@H](C)O2 1790 nM
C[C@@H]1CCCCO[C@@H](CN(C)Cc2ccc(F)cc2)[C@H](C)CN([C@@H](C)CO)C(=O)c2cc(NC(=O)Nc3ccccc3)ccc2O1 6340 nM
C[C@@H]1CN([C@@H](C)CO)C(=O)c2cc(Nc3nc4ccccc4o3)ccc2O[C@@H](C)CCCCO[C@H]1CN(C)S(=O)(=O)c1ccc(F)cc1 2000 nM
CC(C)N1C[C@@H](C)[C@H](CN(C)S(=O)(=O)c2ccc(F)cc2)OCCCC[C@H](C)Oc2ccc(NC(=O)Nc3ccccc3)cc2C1=O 56.5 nM
C[C@@H]1CN(CCO)C(=O)c2cc(NC(=O)Nc3ccccc3)ccc2O[C@@H](C)CCCCO[C@H]1CN(C)S(=O)(=O)c1ccc(F)cc1 2520 nM
C[C@@H]1CN([C@@H](C)CN=[N+]=[N-])C(=O)c2cc(NC(=O)Nc3ccccc3)ccc2O[C@@H](C)CCCCO[C@H]1CN(C)S(=O)(=O)c1ccc(F)cc1 56.5 nM
C[C@@H]1CN([C@@H](C)COC(=O)c2ccccc2)C(=O)c2cc(NC(=O)Nc3ccccc3)ccc2O[C@@H](C)CCCCO[C@H]1CN(C)S(=O)(=O)c1ccc(F)cc1 179 nM
C[C@@H]1CN([C@@H](C)CO)C(=O)c2cc(NC(=O)Nc3ccccc3)ccc2O[C@@H](C)C/C=C\CO[C@H]1CN(C)S(=O)(=O)c1ccc(F)cc1 1260 nM
C=CCOC(=O)N(C)C[C@@H]1OCCCC[C@H](C)Oc2ccc(NC(=O)Nc3ccccc3)cc2C(=O)N([C@@H](C)CO)C[C@H]1C 1260 nM
C[C@@H]1CN([C@@H](C)CO)C(=O)c2cc(NC(=O)Nc3ccccc3)ccc2O[C@@H](C)CCCCO[C@H]1CN(C)S(=O)(=O)c1cccc(F)c1 50.4 nM
C[C@@H]1CN([C@@H](C)CO)C(=O)c2cc(NC(=O)Nc3ccccc3)ccc2O[C@@H](C)CCCCO[C@H]1CN(C)S(=O)(=O)c1cccnc1 4490 nM
C[C@@H]1CN([C@@H](C)COC(=O)c2ccccc2)C(=O)c2cc(NC(=O)Nc3ccccc3)ccc2O[C@@H](C)CCCCO[C@H]1CN(C)C(=O)OC(C)(C)C 798 nM
C=CCOC(=O)N(C)C[C@@H]1OCCCC[C@H](C)Oc2ccc(NC(=O)Nc3ccccc3)cc2C(=O)N([C@H](C)COC(=O)c2ccccc2)C[C@H]1C 896 nM
Cc1noc(C)c1NC(=O)Nc1ccc2c(c1)C(=O)N([C@@H](C)CO)C[C@@H](C)[C@H](CN(C)S(=O)(=O)c1ccc(F)cc1)OCCCC[C@H](C)O2 634 nM
Cc1noc(C)c1NC(=O)Nc1ccc2c(c1)C(=O)N(C(C)C)C[C@@H](C)[C@H](CN(C)S(=O)(=O)c1ccc(F)cc1)OCCCC[C@H](C)O2 179 nM and 2.52 µM
COCCOCOC[C@H](C)N1C[C@@H](C)[C@H](CN(C)S(=O)(=O)c2ccc(F)cc2)OCCCC[C@H](C)Oc2ccc(NC(=O)Nc3ccccc3)cc2C1=O 35.7 nM
C[C@@H]1CN([C@@H](C)CO)C(=O)c2cc(NC(=O)Nc3ccccc3)ccc2O[C@@H](C)C/C=C/CO[C@H]1CN(C)S(=O)(=O)c1ccc(F)cc1 565 nM
C[C@@H]1CN([C@@H](C)CO)C(=O)c2cc(NC(=O)Nc3ccccc3)ccc2O[C@@H](C)CCCCO[C@H]1CN(C)S(=O)(=O)c1ccccc1F 2000 nM
C[C@@H]1CN(C)C(=O)c2cc(NC(=O)Nc3ccccc3)ccc2O[C@@H](C)CCCCO[C@@H]1CN(C)S(=O)(=O)c1ccc(F)cc1 3570 nM
C[C@@H]1CN([C@@H](C)CO[Si](C)(C)C(C)(C)C)C(=O)c2cc(NC(=O)Nc3ccccc3)ccc2O[C@@H](C)CCCCO[C@H]1CN(C)S(=O)(=O)c1ccc(F)cc1 5 nM
COCOC[C@H](C)N1C[C@@H](C)[C@H](CN(C)S(=O)(=O)c2ccc(F)cc2)OCCCC[C@H](C)Oc2ccc(NC(=O)Nc3ccccc3)cc2C1=O 28.3 nM
C[C@@H]1CN([C@H](C)CO[Si](C)(C)C(C)(C)C)C(=O)c2cc(NC(=O)Nc3ccccc3)ccc2O[C@@H](C)CCCCO[C@H]1CN(C)S(=O)(=O)c1ccc(F)cc1 565 nM
C[C@@H]1CN([C@@H](C)COC(C)(C)C)C(=O)c2cc(NC(=O)Nc3ccccc3)ccc2O[C@@H](C)CCCCO[C@H]1CN(C)S(=O)(=O)c1ccc(F)cc1 3.6 nM
C[C@@H]1CN([C@@H](C)CO)C(=O)c2cc(NC(=O)Nc3ccccc3)ccc2O[C@@H](C)CCCCO[C@H]1CN(C)C(=O)OC(C)(C)C 2250 nM
C[C@@H]1CN([C@@H](C)CO)C(=O)c2cc(NC(=O)Nc3ccccc3)ccc2O[C@@H](C)CCCCO[C@H]1CN(C)Cc1ccc(C(F)(F)F)cc1 1590 nM
C=CCOC(=O)N(C)C[C@H]1OCCCC[C@H](C)Oc2ccc(NC(=O)Nc3ccccc3)cc2C(=O)N([C@@H](C)CO[Si](C)(C)C(C)(C)C)C[C@H]1C 565 nM
C[C@@H]1CN([C@@H](C)COC(=O)C(C)(C)C)C(=O)c2cc(NC(=O)Nc3ccccc3)ccc2O[C@@H](C)CCCCO[C@H]1CN(C)S(=O)(=O)c1ccc(F)cc1 50.4 nM
COc1ccc(COCCN2C[C@@H](C)[C@H](CN(C)S(=O)(=O)c3ccc(F)cc3)OCCCC[C@H](C)Oc3ccc(NC(=O)Nc4ccccc4)cc3C2=O)cc1 252 nM
C[C@@H]1CCCCO[C@H](CN(C)C(=O)Nc2ccc(F)cc2)[C@H](C)CN([C@@H](C)CO)C(=O)c2cc(NS(=O)(=O)c3ccccc3)ccc2O1 504 nM
COc1ccc(COC[C@H](C)N2C[C@@H](C)[C@H](CN(C)Cc3ccc(OC)cc3)OCCCC[C@H](C)Oc3ccc(NC(=O)Nc4ccccc4)cc3C2=O)cc1 798 nM
C[C@@H]1CN([C@@H](C)CO)C(=O)c2cc(N)ccc2O[C@@H](C)CCCCO[C@H]1CN(C)S(=O)(=O)c1ccc(F)cc1 711 nM
C[C@@H]1CN(CCO[Si](C)(C)C(C)(C)C)C(=O)c2cc(NC(=O)Nc3ccccc3)ccc2O[C@@H](C)CCCCO[C@H]1CN(C)S(=O)(=O)c1ccc(F)cc1 225 nM
C[C@@H]1CN([C@@H](C)CO)C(=O)c2cc(NC(=O)Nc3ccccc3)ccc2O[C@@H](C)CCCCO[C@H]1CN(C)S(=O)(=O)c1ccc(C(F)(F)F)cc1 1130 nM
